Measured values published in PubChem BioAssay.
Active and inactive are the calls of the source.

Tests used:
[1] = tested on: Plasmodium falciparum Sir2 (PF13_0152, Sir2A); assay: Plasmodium falciparum Sir2A binding compounds – biochemical, small-molecule microarray, 635 nm fluorescence, primary screen (AID 1098); settings: fluorescence 635 nm, higher = more signal;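 also: score merges spot fluorescence intensity with its signal-to-noise ratio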
[2] = probe aDKK1 binding to arrayed compounds – biochemical, biotinylated probe, 635/667 nm fluorescence, primary screen (AID 1099); settings: small-molecule microarray, higher = more signal;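 also: score merges 667nm spot fluorescence with signal to noise across triplicate slides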
[3] = probe aCHRDL2 binding to arrayed compounds – biochemical, biotinylated probe, 635/667 nm fluorescence, primary screen (AID 1100); settings: small-molecule microarray, higher = more signal
[4] = change in splice reporter luminescence, either direction, cell-based, HEK293, spliceosome inhibition project, primary screen (AID 1101); settings: HEK293 splicing luciferase reporter, 24 h, higher = more signal, called active from +8 up or from −8 down;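 also: HEK293 cells carrying a splicing-competent luciferase reporter gene; test concentration not given here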
[5] = molecular target: Fibroblast growth factor 10 (Homo sapiens) (UniProt O15520); assay: compounds binding fibroblast growth factor 10 – biochemical, small-molecule microarray, 635 nm fluorescence, primary screen (AID 1102); settings: FGF10 binding, fluorescence 635 nm, higher = more signal
Chain of Fibroblast growth factor 10 (Homo sapiens) (O15520 whole entry, looked up): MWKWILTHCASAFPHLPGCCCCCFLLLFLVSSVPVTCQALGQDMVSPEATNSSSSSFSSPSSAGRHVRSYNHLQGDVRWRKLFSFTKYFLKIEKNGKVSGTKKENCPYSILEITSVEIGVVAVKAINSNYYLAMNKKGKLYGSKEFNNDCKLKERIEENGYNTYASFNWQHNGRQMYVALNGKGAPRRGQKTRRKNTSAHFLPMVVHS

[6] = tested on: glycogen synthase kinase-3 (GSK3A per assay name; protocol says GSK3B); assay: compounds binding glycogen synthase kinase-3 – biochemical, small-molecule microarray, 635 nm fluorescence, GSK3A, primary screen (AID 1103); settings: fluorescence 635 nm, higher = more signal; also: the record names both GSK3A and GSK3B
[7] = molecular target: Epidermal growth factor receptor (Homo sapiens) (UniProt P00533); assay: compounds binding epidermal growth factor receptor – biochemical, small-molecule microarray, 635 nm fluorescence, primary screen (AID 1104); settings: EGFR binding, higher = more signal;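 also: score merges 667 nm emission intensity with spot signal to noise over triplicate slides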
Chain of Epidermal growth factor receptor (Homo sapiens) (P00533 whole entry, looked up): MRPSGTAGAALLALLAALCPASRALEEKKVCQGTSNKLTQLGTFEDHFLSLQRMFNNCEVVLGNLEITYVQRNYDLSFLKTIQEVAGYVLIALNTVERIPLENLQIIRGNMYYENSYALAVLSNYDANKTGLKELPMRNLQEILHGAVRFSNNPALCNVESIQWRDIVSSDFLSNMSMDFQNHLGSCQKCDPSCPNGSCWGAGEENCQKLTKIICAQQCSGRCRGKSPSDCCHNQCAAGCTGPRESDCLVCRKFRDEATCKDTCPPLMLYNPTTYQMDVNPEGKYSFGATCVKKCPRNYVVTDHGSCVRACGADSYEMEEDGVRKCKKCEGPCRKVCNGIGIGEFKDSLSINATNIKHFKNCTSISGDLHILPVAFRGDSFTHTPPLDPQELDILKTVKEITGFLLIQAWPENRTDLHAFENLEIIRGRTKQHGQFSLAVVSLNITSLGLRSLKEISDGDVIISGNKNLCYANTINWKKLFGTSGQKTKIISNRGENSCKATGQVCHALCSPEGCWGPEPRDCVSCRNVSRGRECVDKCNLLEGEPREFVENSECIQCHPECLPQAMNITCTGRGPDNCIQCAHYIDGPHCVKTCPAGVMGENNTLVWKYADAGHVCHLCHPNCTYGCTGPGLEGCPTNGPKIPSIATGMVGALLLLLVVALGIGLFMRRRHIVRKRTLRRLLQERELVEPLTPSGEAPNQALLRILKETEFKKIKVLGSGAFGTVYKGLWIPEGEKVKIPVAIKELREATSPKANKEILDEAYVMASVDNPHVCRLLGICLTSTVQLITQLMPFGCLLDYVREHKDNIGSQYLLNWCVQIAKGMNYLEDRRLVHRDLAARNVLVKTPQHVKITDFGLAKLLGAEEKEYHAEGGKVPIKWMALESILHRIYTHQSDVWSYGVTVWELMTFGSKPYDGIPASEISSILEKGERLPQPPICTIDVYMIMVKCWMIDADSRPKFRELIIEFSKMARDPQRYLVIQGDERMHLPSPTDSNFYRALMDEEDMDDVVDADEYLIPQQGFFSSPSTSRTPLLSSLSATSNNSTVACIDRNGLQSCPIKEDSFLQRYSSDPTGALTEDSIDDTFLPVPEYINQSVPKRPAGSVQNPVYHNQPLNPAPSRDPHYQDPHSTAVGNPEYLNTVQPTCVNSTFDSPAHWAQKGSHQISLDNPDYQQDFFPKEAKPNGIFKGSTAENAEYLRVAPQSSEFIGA

[8] = molecular target: Follistatin-related protein 3 (Homo sapiens) (UniProt O95633); assay: compounds binding follistatin-related protein 3 – biochemical, small-molecule microarray, 635 nm fluorescence, primary screen (AID 1105); settings: FSTL3 binding, higher = more signal;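 also: score merges emission near 667 nm and signal to noise per printed spot across three slides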
Chain of Follistatin-related protein 3 (Homo sapiens) (O95633 whole entry, looked up): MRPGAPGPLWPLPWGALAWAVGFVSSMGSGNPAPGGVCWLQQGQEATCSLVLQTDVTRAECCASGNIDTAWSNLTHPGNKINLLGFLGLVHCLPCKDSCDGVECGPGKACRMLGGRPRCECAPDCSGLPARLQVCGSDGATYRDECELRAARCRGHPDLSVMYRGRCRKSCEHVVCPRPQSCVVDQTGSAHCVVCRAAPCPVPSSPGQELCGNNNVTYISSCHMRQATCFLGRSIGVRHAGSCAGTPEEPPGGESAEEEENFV

[9] = molecular target: Dickkopf-related protein 1 (Homo sapiens) (UniProt O94907); assay: small molecules binding DKK1 protein – biochemical, small-molecule microarray, 635 nm fluorescence scan, primary screen (AID 1106); settings: higher = more signal;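 also: score merges emission near 667 nm with signal to noise over three replicate slides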
Chain of Dickkopf-related protein 1 (Homo sapiens) (O94907 whole entry, looked up): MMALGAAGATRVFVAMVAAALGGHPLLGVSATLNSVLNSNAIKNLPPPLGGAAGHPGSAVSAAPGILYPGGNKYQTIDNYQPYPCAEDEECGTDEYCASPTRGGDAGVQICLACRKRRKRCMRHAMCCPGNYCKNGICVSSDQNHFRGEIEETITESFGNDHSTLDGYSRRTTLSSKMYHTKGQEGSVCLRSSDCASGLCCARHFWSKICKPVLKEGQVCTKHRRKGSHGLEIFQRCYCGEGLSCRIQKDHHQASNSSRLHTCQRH

[10] = tested on: Inhibin beta A chain (activin A); assay: small molecules binding activin A – biochemical, small-molecule microarray, 635 nm fluorescence scan, primary screen (AID 1107); settings: INHBA, higher = more signal;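 also: mouse activin A protein probed at 4.33 µg/mL on printed slides; score merges bound-protein fluorescence near 667 nm with spot signal-to-noise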
[11] = tested on: Human papillomavirus type 1a protein E7 (residues 44-93); assay: small molecules binding HPV E7 44-93 – biochemical, small-molecule microarray, residues 44-93, 635 nm fluorescence, primary screen (AID 1108); settings: fluorescence 635 nm, higher = more signal;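 also: E7 fragment applied at 1 µg/mL in TBST for 1 h at 4 C; score combines spot fluorescence with its signal to noise ratio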
[12] = hepatitis C replication reporter changes, two-sided – Huh7 cells, luciferase reporter, HCV replication inhibitor project, primary screen (AID 1109); settings: Huh7 HCV replicon luciferase reporter, 48 h; higher = more signal;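 also: huh7 hepatoma cells harbouring a luciferase neomycin HCV replicon reporter; luciferase luminescence as measure of HCV replicon replication; test concentration not given here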
[13] = molecular target: Left-right determination factor 2 (Homo sapiens) (UniProt O00292); assay: small molecules binding LEFTY2 protein – biochemical, small-molecule microarray, 635 nm fluorescence scan, primary screen (AID 1110); settings: higher = more signal
Chain of Left-right determination factor 2 (Homo sapiens) (O00292 whole entry, looked up): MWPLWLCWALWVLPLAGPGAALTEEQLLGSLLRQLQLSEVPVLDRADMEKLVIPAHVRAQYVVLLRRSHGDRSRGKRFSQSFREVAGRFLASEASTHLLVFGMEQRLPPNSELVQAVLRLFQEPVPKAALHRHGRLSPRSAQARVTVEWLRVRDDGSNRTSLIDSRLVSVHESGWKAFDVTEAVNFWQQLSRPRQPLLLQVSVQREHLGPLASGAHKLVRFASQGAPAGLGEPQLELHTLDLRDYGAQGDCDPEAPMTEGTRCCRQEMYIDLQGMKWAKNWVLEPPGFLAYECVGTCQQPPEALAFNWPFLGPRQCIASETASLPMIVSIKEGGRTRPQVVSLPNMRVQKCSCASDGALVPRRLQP

[14] = molecular target: Calmodulin-1 (Homo sapiens) (UniProt P0DP23); assay: small molecules binding calmodulin-1 with EGTA – biochemical, small-molecule microarray, Cy5-labelled CALM1, profiling panel (AID 1111); settings: Cy5-CALM1 binding fluorescence, higher = more signal;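 also: labelled calmodulin applied in Tris saline Tween buffer holding calcium plus EGTA and DTT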
[15] = molecular target: Calmodulin-1 (Homo sapiens) (UniProt P0DP23); assay: small molecules binding Ca-loaded calmodulin-1 – biochemical, small-molecule microarray, Cy5-labelled CALM1, plus calcium, artefact control for SMM control-protein annotation, profiling panel (AID 1112); settings: Cy5-CALM1 binding fluorescence, higher = more signal;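 also: score merges spot fluorescence with signal to noise from triplicate slides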
[16] = probe aWnt5a binding to arrayed compounds – biochemical, biotinylated probe, 635/667 nm fluorescence, primary screen (AID 1113); settings: small-molecule microarray, higher = more signal;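 also: score merges 667 nm fluorescence intensity with signal-to-noise per printed feature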
[17] = probe aShh binding to arrayed compounds – biochemical, biotinylated probe, 635/667 nm fluorescence, primary screen (AID 1114); settings: small-molecule microarray, higher = more signal;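 also: probe is biotin-labelled aShh protein from a stem cell growth factor screen; measures binding of labelled protein to compounds printed on the slide; score merges feature fluorescence at 667 nm with signal-to-noise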
[18] = probe aNog binding to arrayed compounds – biochemical, biotinylated probe, 635/667 nm fluorescence, primary screen (AID 1115); settings: small-molecule microarray, higher = more signal;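 also: probe is biotinylated aNog protein used at 0.15 µg/mL for 1 h at 4 C; z-score combines 667 nm fluorescence of each spot with its signal to noise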
[19] = molecular target: Torsin-1A-interacting protein 1 (Homo sapiens) (UniProt Q5JTV8); assay: compound microarray binding of lysate hLAP1 – cell lysate, small-molecule microarray, COS7 lysate, 635/667 nm fluorescence, primary screen (AID 1116); settings: 635 nm fluorescence, higher = more signal
Chain of Torsin-1A-interacting protein 1 (Homo sapiens) (Q5JTV8 whole entry, looked up): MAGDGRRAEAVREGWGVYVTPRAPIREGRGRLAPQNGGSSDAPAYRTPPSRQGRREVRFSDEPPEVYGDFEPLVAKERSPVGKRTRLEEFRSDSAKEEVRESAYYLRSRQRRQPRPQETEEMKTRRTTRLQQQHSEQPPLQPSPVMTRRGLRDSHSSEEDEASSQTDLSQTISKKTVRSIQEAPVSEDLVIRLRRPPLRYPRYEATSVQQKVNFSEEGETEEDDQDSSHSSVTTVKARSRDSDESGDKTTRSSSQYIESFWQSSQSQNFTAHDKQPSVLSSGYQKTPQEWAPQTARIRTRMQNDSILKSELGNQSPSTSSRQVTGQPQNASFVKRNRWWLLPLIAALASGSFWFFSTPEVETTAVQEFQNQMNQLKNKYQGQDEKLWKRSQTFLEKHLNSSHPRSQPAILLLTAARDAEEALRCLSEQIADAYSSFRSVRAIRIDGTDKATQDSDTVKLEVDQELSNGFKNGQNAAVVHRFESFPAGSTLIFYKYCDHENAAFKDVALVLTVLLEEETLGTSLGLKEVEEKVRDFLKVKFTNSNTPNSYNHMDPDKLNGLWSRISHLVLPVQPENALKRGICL

[20] = molecular target: Alpha-bungarotoxin (Bungarus multicinctus) (UniProt P60615); assay: compounds binding labelled alpha-BTX control protein – biochemical, small-molecule microarray, Alexa647 label, 635/667 nm fluorescence, artefact control for SMM control protein annotation, profiling panel (AID 1117); settings: alpha-BTX-A647 binding fluorescence, higher = more signal
Chain of Alpha-bungarotoxin (Bungarus multicinctus) (P60615 whole entry, looked up): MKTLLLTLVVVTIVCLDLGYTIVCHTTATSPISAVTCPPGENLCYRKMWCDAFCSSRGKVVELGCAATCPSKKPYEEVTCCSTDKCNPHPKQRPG

SMILES	composite z-score [1]	composite z-score [2]	composite z-score [3]	z-score [4]	composite z-score [5]	composite z-score [6]	composite z-score [7]	composite z-score [8]	composite z-score [9]	composite z-score [10]	composite z-score [11]	z-score [12]	composite z-score [13]	composite z-score [14]	composite z-score [15]	composite z-score [16]	composite z-score [17]	composite z-score [18]	composite z-score [19]	composite z-score [20]
COC(=O)[C@@]1(Cc2ccc(OC)cc2)[C@H]2c3cc(C(=O)N4CCCC4)n(Cc4ccc(C)c(F)c4F)c3C[C@H]2CN1C(=O)c1ccccc1	1.05	1.09	1.33	-0.282 (inactive)	0.791	1.29	-0.139	1.18	-0.602	0.702	1.48	-2.34	-0.401	2.14	1.3	-0.0553	-0.155	1.65	0.113	1.55
O=C1C2C=CC(C(O)c3cc(C(F)(F)F)cc(C(F)(F)F)c3)N(n3cnnc3)C2C(=O)N1Cc1ccccc1 (stereo not given)	0.716	-0.0958	0.531	-0.27 (inactive)	-0.409	-0.261	-0.165	-0.103	-1.17	-0.301	1.11	-0.418	-0.63	0.538	-0.374	-0.0161	0.14	0.705	-0.133	-0.0735
COc1cc2c(cc1O)C(c1cccs1)N(C)CC2 (stereo not given)	0.0826	-0.287	0.0135	0.153 (inactive)	-0.654	-0.995	0.0174	-0.558	-0.332	0.0723	-1.61	0.159	-0.496	-0.705	0.423	-0.126	-0.2	-0.215	-0.205	-0.759
COCCOC(=O)N1C(=O)[C@@]2(c3cc(C#CCC(C(=O)OC)C(=O)OC)ccc31)[C@H](C(=O)Nc1nc3ccccc3s1)[C@H]1C(=O)O[C@H](c3ccccc3)[C@H](c3ccccc3)N1[C@@H]2c1ccccc1OCCO	1.52	0.467	0.76	0.952 (inactive)	0.634	1.04	0.231	1.29	-0.154	0.046	0.142	-1.52	0.6	1.69	0.72	-0.0445	0.151	0.106	0.886	2.2
C=CCC(OC(C)=O)[C@@H]1[C@@H](N(Cc2ccc(-c3ccccc3)cc2)C(=O)Cc2ccc(OC)cc2)c2cc(OCCCO)ccc2N1C(=O)Cc1ccc2ccccc2c1 (stereo not given in full)	-0.324	-0.0834	0.308	0.247 (inactive)	-0.437	-0.299	-0.163	-0.0274	-0.0237	1.06	-0.285	-1.14	-0.305	-0.247	0.831	-0.0297	-0.0769	-0.366	-0.172	0.87
C=C(CCCC)/C(=C/C[C@H](OC(=O)c1ccncc1)c1ccccc1OCCO)c1cnc2ccccc2c1	0.869	-0.037	-0.286	-0.292 (inactive)	1.08	0.898	0.591	1.49	0.472	1.66	1.13	-2.82	0.274	0.154	-0.666	-0.096	-0.0977	-0.0428	0.634	0.527
C=CCN1C(=O)[C@]2(O[C@H](CCn3cc([C@H](O)c4ccccc4)nn3)[C@@H]([Si](C)(C)c3ccc(OC)cc3)[C@@H]2C)c2ccccc21	0.474	-0.291	0.414	3.39 (inactive)	-0.364	-0.781	-1.25	-0.581	-0.651	0.162	-1.22	-2.71	-0.901	-0.525	0.227	-0.124	-0.0146	-0.223	-0.252	-1.56
